The list is not random: actives were taken first. Their share in the collection is about 3.4%.
HTT ATP protect: qHTS Multiplex Assay to Identify Dual Action Probes in a Cell Model of Huntington: Cytoprotection (ATP) | PC12 HTT-Q103 induced, cytoprotection, ATP luminescence, 40 h | Potency, µM (titrated, usually from 56.4 µM), for the others: cytoprotection (ATP increase), actives largely listed as activators | hit rate 0.14% among 230,000 | AID 1471, 2008; note: potency is the fitted concentration of half-maximal effect; % of control where 0% means no effect; nearly all actives have a fitted effect of over 45% in size
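Huntington model: PC12 line, ecdysone-inducible HTTQ103 exon1–GFP, tebufenozide 100 nM. Test articles in a dose series. Endpoint luminescence from cellular ATP.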
IMPase cell inh: qHTS Assay for Identifying the Cell-Membrane Permeable IMPase Inhibitors. inhibition (IP1 accumulation), % at 46.1 µM. 120,000 tested, under 10 active. CHO-M1 cells, IP1 accumulation, HTRF TR-FRET ratio; active = well fitted curve in the direction sought with a large enough effect in the signal ratio, not every such curve was filed as active; inconclusive = small, poorly fitted or top-dose-only effect, or a change in a side signal; inactive = no such curve, though single readings can be large or run the other way; the % refers to the signal ratio;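 note: cells stimulated with carbachol in lithium chloride buffer; plate controls were DMSO basal wells for no effect and reference inhibitor wells for full effect; higher means more IMPase inhibition seen as more IP1 and lower FRET ratio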
Target sequence (P97697 whole entry, looked up): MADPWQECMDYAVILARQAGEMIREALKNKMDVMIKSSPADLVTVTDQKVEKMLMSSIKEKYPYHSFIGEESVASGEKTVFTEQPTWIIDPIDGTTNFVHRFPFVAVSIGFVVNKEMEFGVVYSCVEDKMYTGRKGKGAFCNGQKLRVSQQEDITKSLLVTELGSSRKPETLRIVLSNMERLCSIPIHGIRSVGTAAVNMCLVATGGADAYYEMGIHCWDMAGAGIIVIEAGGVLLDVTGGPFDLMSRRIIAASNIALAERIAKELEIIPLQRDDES
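Measured: the HTRF emission ratio (665/620 nm) plus the 620 nm donor channel, each fitted to the Hill equation to give AC50. Cells were CHO-M1 given compounds up to 46 uM and a 30 min carbachol stimulation at 37C.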
PNC inhibitor: High Content Assay for Compounds that inhibit the Assembly of the Perinucleolar Compartment. PC3M PTB-GFP, PNC prevalence imaging, 16 h; active compounds read low. activity change (PNC), negative = inhibition, % at 10 µM. hit rate 3.1% among 140,000. AID 2417, 2010;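 active = readout at or below -70, meaning at least 70% loss of cells showing the perinucleolar compartment, a nuclear body marking cancer cells; inconclusive = readout between -30 and a set limit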;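 note: plate controls were DMSO wells for no effect and camptothecin positive control wells for full effect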
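Compounds are pinned in duplicate onto adhered PC3M cells stably expressing GFP-tagged PTB and incubated 16 h at 37 C. Cells are then fixed, nuclei stained with Hoechst, and PNC-positive cells counted.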
NPSR antagonist: qHTS Assay for Antagonists of the Neuropeptide S Receptor: cAMP Signal Transduction. Potency, µM (highest dose often 38.3 µM), inactives show top-dose activity change, negative = inhibition, most hits filed as inhibitors. Q6W5P4. hit rate 1% among 220,000. CHO-NPSR cells, cAMP TR-FRET, antagonist mode; note: potency is the fitted concentration of half-maximal effect; % is set by controls: 0 for no effect and ±100 for the full control effect; nearly all actives have a fitted effect of over 50% in size
Target sequence (Q6W5P4 whole entry, looked up): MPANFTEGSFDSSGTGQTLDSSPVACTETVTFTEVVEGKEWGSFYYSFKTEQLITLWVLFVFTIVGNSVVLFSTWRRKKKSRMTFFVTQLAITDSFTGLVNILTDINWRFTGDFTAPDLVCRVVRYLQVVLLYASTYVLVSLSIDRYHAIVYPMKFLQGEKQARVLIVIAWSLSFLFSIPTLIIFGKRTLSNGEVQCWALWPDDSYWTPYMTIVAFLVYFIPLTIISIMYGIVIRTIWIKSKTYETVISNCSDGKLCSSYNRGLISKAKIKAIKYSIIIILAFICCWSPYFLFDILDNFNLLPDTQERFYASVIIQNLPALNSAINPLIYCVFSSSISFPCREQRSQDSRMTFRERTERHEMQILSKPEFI
IMPase Li inh: qHTS Assay for Identifying the Cell-Membrane Permeable IMPase Inhibitors: Potentiation with Lithium; CHO-M1 cells, IP1 TR-FRET (IP-One), carbachol + lithium; hit rate 0.35% among 210,000; Potency, µM (highest dose often 59.4 µM), without a hit: top-dose activity, negative = IMPase inhibition, actives largely listed as inhibitors;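 note: IP1 builds up when IMPase is blocked and the TR-FRET signal falls; potency is the fitted concentration of half-maximal effect; plate controls were basal vehicle for no effect and high inhibitor control for full effect; nearly all actives have a fitted effect of over 50% in size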
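Lithium-sensitised IP1 accumulation assay; M1-expressing CHO cells treated 30 min at 37C with compound. Competitive antibody detection by time-resolved FRET followed a 10 min room-temperature lysis step.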
HttQ103 aggreg: qHTS Multiplex Assay to Identify Dual Action Probes in a Cell Model of Huntington: Aggregate Formation (GFP); Potency, µM (top dose mostly 46.1 µM), without a hit: at the highest dose activity change, negative = inhibition, hits mostly inhibitors; hit rate 1.1% among 220,000; PC12 HttQ103-GFP aggregates, Acumen cytometry, 40 h; note: potency is the fitted concentration of half-maximal effect; % is set by controls: 0 for no effect and ±100 for the full control effect; nearly all actives have a fitted effect of over 60% in size
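Steps: seed 1500 PC12 HTTQ103-GFP cells/well; add tebufenozide, 100 nM final; add compound titration; add ATPLite reagent; quantify GFP aggregates by laser scanning cytometry.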
An asterisk follows results filed as active; ? = inconclusive; . = no result shown; [ ] = remark or other dose. Unless noted, calls come from the whole dose curve; as a rule, active = well fitted curve in the direction sought with a large enough effect; inconclusive = small, poorly fitted or top-dose-only effect, or another doubt; inactive = no such curve, though single readings can be large; an effect the other way counts as inactive or inconclusive.

SMILES	HTT ATP protect	IMPase cell inh	PNC inhibitor	NPSR antagonist	IMPase Li inh	HttQ103 aggreg
CC1Cc2ccccc2N1C(=O)COC(=O)C1(c2ccccc2F)CCCC1 (stereo not drawn)	11.0%[10 µM]	4.4	-90.4*	-20.0%[46.1 µM]	7.0%	-6.5%
C/C(=N\NC(=O)c1ccncc1)c1ccc2ccccc2c1O	-33.2%[10 µM]	.	.	.	-2.0%	.
N=c1oc2ccc3ccccc3c2cc1-c1nnc2n1CCCCC2	-16.6%[10 µM]	-2.0	-113.7*	2.6%[46.1 µM]	-21.3%[38.3 µM]	-3.3%
c1ccc(Oc2cnc3ccccc3n2)cc1	-3.1%	-3.2	4.8	0.6%[46.1 µM]	6.5%[38.3 µM]	?
O=C(CC(c1ccccc1)c1ccccc1)Nc1ccc(Cl)cn1	-29.6%	12.2	-20.3	10µM*	19.3%[38.3 µM]	?
CCOC(=O)CSc1nc2c(sc3ccc([N+](=O)[O-])cc32)c(=O)n1Cc1ccco1	-12.4%[10 µM]	.	-86.6*	-10.6%	20.2%	-6.5%
COc1cccc2cc(C(=O)C3=C(O)C(=O)N(Cc4ccco4)C3c3cccnc3)oc12 (stereo not drawn)	16.4%	?	-22.5	7.94µM*	10µM*	6.2%
CCCC(=O)NC(c1ccc2c(c1)OCO2)c1cc(Cl)c2cccnc2c1O (stereo not drawn)	-68.6%[10 µM]	.	?	-1.8%	7.9%	2.82µM*
Cc1nc2sccn2c1P(c1c(C)nc2sccn12)c1c(C)nc2sccn12	5.3%[10 µM]	2.9	-80.4*	-21.7%[46.1 µM]	8.8%[38.3 µM]	-11.9%[9.22 µM]
CC(=S)/C=C1\Sc2ccccc2N1C	-21.3%	-0.2	?	-14.5%[46.1 µM]	5.0%[38.3 µM]	-18.7%
CC(=O)NS(=O)(=O)c1ccc(NC(=O)c2ccccc2F)cc1	2.4%[10 µM]	2.2	11.1	0.2%[46.1 µM]	15.0%[38.3 µM]	-16.6%
O=C1C=CC(O)(c2cc(=O)c3c(O)cc(O)cc3o2)C=C1	.	.	-118.9*	-36.5%	6.9%	?
COCCNC(=O)CN(C(=O)Cn1nnc2ccccc21)c1ccc(C)cc1	11.1%[10 µM]	.	.	6.3%	-3.3%	9.7%[9.22 µM]
Cc1nn(-c2ccccc2)c(Cl)c1/C=C1\SC(=S)NC1=O	-37.7%	5.0	?	10µM*	35.5%[38.3 µM]	?
Cc1c(Br)c([N+](=O)[O-])nn1CC(=O)Nc1ccc(Cc2ccncc2)cc1	.	.	-93.1*	-27.9%	24.0%	?
COc1ccccc1N1CCN(C(=O)CSc2nc3ccccc3o2)CC1	-9.8%	-1.8	-81.9*	-3.4%[46.1 µM]	14.9%[38.3 µM]	-15.9%
COc1cccc(OCc2nc3ccccc3c(=O)n2N)c1	-9.5%	7.3	-29.3	-9.2%[46.1 µM]	21.6%[38.3 µM]	-18.1%
COC(=O)COc1ccc(NC(=O)c2ccco2)cc1	-14.3%[10 µM]	.	.	21.8%	.	-16.6%[9.22 µM]
CCOC(=O)C1=C(NC(=S)NC(=O)c2ccccc2)c2ccccc2CC1C(C)C (stereo not drawn)	7.0%[10 µM]	0.6	-96.1*	?	15.3%	-20.2%
O=C1C(=O)N(CCCn2ccnc2)C(c2cccnc2)/C1=C(/O)c1ccc(Br)cc1 (stereo not drawn)	5.7%	.	.	.	.	.
c1ccc(Nc2nc(N3CCNCC3)nc(N3CCOCC3)n2)cc1	2.5%[10 µM]	?	-100.0*	-9.5%[46.1 µM]	3.2%	3.6%
CC1CCC(C(C)C)C(OC(=O)Cn2c(-c3ccccc3)[n+](C)c3ccccc32)C1 (stereo not drawn)	-48.8%[10 µM]	3.2	?	?	11.2%	11.2µM*
O=C(O)c1cccc(Cl)c1Cl	5.0%	.	.	.	12.6%	.
Cc1ccc(S(=O)(=O)NC(C)C(=O)NC2CCCCCC2)cc1 (stereo not drawn)	-1.5%[0.074 µM]	11.6	13.0	-7.1%[46.1 µM]	7.7%[38.3 µM]	0.891µM*
O=C(NCCc1ccccc1)c1ccc(Cl)nc1	0.9%[10 µM]	1.2	-100.0*	3.8%[46.1 µM]	9.4%	7.0%
SMILES	HTT ATP protect	IMPase cell inh	PNC inhibitor	NPSR antagonist	IMPase Li inh	HttQ103 aggreg
CCC1=C2CC[C@H]3C(=O)NC(=O)[C@H]3[C@H]2[C@@]2(C)C(=NCCc3c[nH]c4ccccc34)OC(=O)N2C1=O	15.7%	.	.	.	-5.4%	.
COc1ccc(C(=O)COC(=O)CNS(=O)(=O)c2ccc(C)cc2)cc1	1.8%[10 µM]	8.2	-21.9	-17.2%[46.1 µM]	-4.4%	25.1µM*
Cc1ccc2oc3c(c(=O)c2c1)C(c1cccc(O)c1)N(c1ccccn1)C3=O (stereo not drawn)	-4.2%	2.8	?	10µM*	51.5%[38.3 µM]	-3.4%
CC1CC[C@]2(CO)CC[C@]3(C)C(=CCC4[C@@]5(C)CCC(O)C(C)(C)C5CC[C@@]43C)C2C1C (stereo partly drawn)	-20.4%	.	.	.	-1.6%	.
COCc1cc(C)nc(OCC(=O)N/N=C/c2ccc(-c3cc([N+](=O)[O-])ccc3Cl)o2)c1C#N	-30.2%	.	.	-23.4%	-12.5%	-7.0%
O=C(CCCCn1c(=O)c2ccccc2n(Cc2ccc(F)cc2)c1=O)NCc1ccco1	-80.3%[10 µM]	12.7	-28.7	-20.0%[46.1 µM]	7.2%[38.3 µM]	1µM*
COc1cc(-c2nnc(NC(=O)c3ccc(S(=O)(=O)N4CCOCC4)cc3)o2)cc(OC)c1OC	-8.0%	.	.	-4.5%	-10.6%	14.3%
O=C(c1cccc(C(=O)N2CCN(c3ccccc3F)CC2)c1)N1CCN(c2ccccc2F)CC1	13.0%[10 µM]	7.8	14.7	?	55.4%[38.3 µM]	23.1%
COc1ccc(Oc2c(Cl)cnn(-c3ccc(Cl)c(Cl)c3)c2=O)cc1	6.3%[10 µM]	12.4	22.5	10µM*	-11.0%	27.2%
CC(=O)NCc1nc2ccccc2n1Cc1ccccc1F	-7.1%	1.3	-3.6	4.4%[46.1 µM]	-5.9%[38.3 µM]	19.3%
S=C1NCN(Cc2ccco2)CN1Cc1ccco1	15.5%[10 µM]	.	.	-16.1%	.	7.8%[9.22 µM]
COc1ccc(C(C)=O)cc1CSc1nnc(Nc2ccc(C)cc2)s1	4.4%[10 µM]	.	-113.0*	-9.5%	4.2%	-32.7%
Cn1c(=O)n(C)c2cc(N3CCCCC3)c(NC(=O)c3c(F)cccc3F)cc21	.	-0.1	.	.	.	.
NC(=O)C1CCN(C(=O)CSc2nc3ccccc3o2)CC1	7.3%[10 µM]	2.5	-127.9*	-3.6%[46.1 µM]	0.5%	-18.7%
N[C@H](C(=O)O)c1nn[nH]n1	-45.6%[1.9 µM]	-1.3	.	.	4.9%	.
O=C(C1=C(O)C(=O)N(CCN2CCOCC2)C1c1cccnc1)c1cc2ccccc2o1 (stereo not drawn)	-7.9%	-28.3	-15.9	13.8%[46.1 µM]	10µM*	16.9%
O=C(Nc1ccc(Cl)cc1)c1cc2c(-c3ccccc3)nn(-c3ccccc3)c2s1	.	1.9	.	.	.	.
COc1ccc(-c2nc(S(=O)(=O)c3ccc(Cl)cc3)c(NCc3ccccc3)o2)cc1	.	-7.2	.	.	.	.

From PubChem BioAssay
